Data on eight compounds can be found in PubChem BioAssay (NCI).

About 83,000 compounds went through this panel and 20% of them were active in at least one assay; those are over-represented in the sample as a whole.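 Cells were grown in 96-well plates and exposed to the test compound at a single concentration for 48 hours; results are reported as percent growth, with values below 10 considered active.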 Unmarked numbers belong to inactive results. Activity calls are given as the source filed them.

Test systems include NCI-H23 lung; NCI-H226 lung; NCI-H322M lung; HOP-62 NSCLC; NCI-H460 lung; HOP-92 NSCLC; NCI-H522 lung; A549/ATCC NSCLC; 786-0 renal; COLO 205 colon; DU-145 prostate; K-562 leukemia; MALME-3M melanoma; MDA-MB-231 breast; RXF 393 renal; SF-268 CNS; SF-295 CNS; SF-539 CNS; UACC-257 melanoma; M14 melanoma.
What all share (assay): NCI-60 one-dose screen, 48 h (100 = growth as untreated, 0 = no growth, -100 = all killed)
Common to all, as to details: 10 µM unless noted

For `COc1ccc(/C=C(\C(=O)NCc2cccnc2)S(=O)(=O)c2ccccc2)cc1OC`, the growth is 37.1% in the test with NCI-H23 lung; 74.6% in the test with NCI-H226 lung; 41.3% in the test on NCI-H322M lung; 50.7% in the test with HOP-62 NSCLC; 14.7% in the test on NCI-H460 lung; 43.5% in the test with HOP-92 NSCLC. Further, the growth in the test with NCI-H522 lung is -4.24% (active); in the test on A549/ATCC NSCLC it was 45.7%; with 786-0 renal it was 20.8%; with COLO 205 colon, 30.2%; in the test on DU-145 prostate it was 5.77% (active); in the test with K-562 leukemia it was 8.68% (active). The growth was 48% in the test on MALME-3M melanoma; 22.8% in the test with MDA-MB-231 breast; 15.5% with RXF 393 renal; 29.1% with SF-268 CNS; 57.8% with SF-295 CNS; 15.3% with SF-539 CNS. Besides, the growth is 44.7% in the test on UACC-257 melanoma and 28.8% in the test on M14 melanoma.
For the compound `COc1ccc2[nH]cc(-c3nonc3-c3c[nH]c4ccc(Br)cc34)c2c1`, the growth was 54.1% in the test on NCI-H23 lung; 74.8% in the test on NCI-H226 lung; 50.5% in the test with NCI-H322M lung; 33.8% in the test on HOP-62 NSCLC; 8.13% (active) in the test on NCI-H460 lung; 54% in the test on HOP-92 NSCLC. Also, the growth in the test with NCI-H522 lung is 8.48% (active); in the test on A549/ATCC NSCLC, 35.3%; in the test on 786-0 renal, 61.4%; in the test on COLO 205 colon it was 32.1%; in the test with DU-145 prostate it was 43.8%; in the test on K-562 leukemia it was 7.68% (active). Further, the growth in the test with MALME-3M melanoma is 70.4%; in the test with MDA-MB-231 breast, 5.3% (active); with RXF 393 renal, 76.7%; in the test with SF-268 CNS it was 47%; in the test on SF-295 CNS, 26.1%; in the test on SF-539 CNS it was 56.3%. For the same compound, the growth in the test with UACC-257 melanoma is 64.2%; in the test with M14 melanoma it was 31.8%.
Take `Cc1cc(C)c2c(c1)N(C)c1ncnc(-n3c(C)nc4cc(C)ccc43)c1CC2C` (stereo not given): the growth in the test on NCI-H23 lung was 61.7%; in the test with NCI-H226 lung, 61.6%; in the test with NCI-H322M lung it was 73.4%; with HOP-62 NSCLC it was 43.7%; with NCI-H460 lung, 22.6%; with HOP-92 NSCLC it was 11.2%. For the same compound, the growth in the test with NCI-H522 lung is 19.4%; in the test with A549/ATCC NSCLC, 26.3%; in the test with 786-0 renal, 30.1%; in the test with COLO 205 colon, 54.1%; in the test on DU-145 prostate it was 55.3%; in the test on K-562 leukemia, 12.4%. Besides, the growth is 45.4% with MALME-3M melanoma; 61.2% with MDA-MB-231 breast; -10.4% (active) in the test with RXF 393 renal; 45.9% in the test with SF-268 CNS; 9.14% (active) with SF-295 CNS; 25.2% with SF-539 CNS. Besides, the figures for the growth in the test with UACC-257 melanoma and in the test with M14 melanoma were 25.8% and 25.3%, respectively.
In the case of `O=C(/C=C/c1ccccc1Cl)c1cccc(OCCCCOc2cccc(C(=O)/C=C/c3ccccc3Cl)c2)c1`, the growth in the test on NCI-H23 lung was 96.5%; in the test on NCI-H226 lung, 90.3%; in the test on NCI-H322M lung, 99.9%; in the test with HOP-62 NSCLC, 103%; in the test on NCI-H460 lung, 99.6%; in the test on HOP-92 NSCLC it was 94.4%. For the same compound, the growth with NCI-H522 lung is 97.1%; in the test with A549/ATCC NSCLC it was 95.3%; with 786-0 renal, 103%; with COLO 205 colon, 107%; with DU-145 prostate, 102%; in the test on K-562 leukemia, 99.2%. Moreover, the growth in the test with MALME-3M melanoma was 91.9%; in the test on MDA-MB-231 breast it was 102%; with RXF 393 renal, 99.6%; with SF-268 CNS it was 106%; in the test on SF-295 CNS, 104%; in the test on SF-539 CNS, 101%. Also, the values for the growth in the test on UACC-257 melanoma and in the test on M14 melanoma were 98.2% and 86.5%, respectively.
In the case of `O=C(OCc1ccc2c(Cl)cc(Cl)c(O)c2n1)N1CCN(C(=O)c2cc3ccccc3[nH]2)CC1`, the growth in the test with NCI-H23 lung is 47.1%; in the test with NCI-H226 lung, 28.3%; in the test on NCI-H322M lung, 37.5%; in the test on HOP-62 NSCLC, 20%; in the test with NCI-H460 lung it was 12.8%; in the test on HOP-92 NSCLC it was 14.7%. For the same compound, the growth with NCI-H522 lung is 22.1%; with A549/ATCC NSCLC, 10.8%; in the test with 786-0 renal, 44.2%; in the test with COLO 205 colon it was 39%; in the test on DU-145 prostate, 43.8%; in the test with K-562 leukemia, 19.9%. Also, the growth in the test with MALME-3M melanoma was 36.8%; in the test with MDA-MB-231 breast, 44.7%; in the test with RXF 393 renal it was 46.5%; with SF-268 CNS, 24.3%; with SF-295 CNS it was 16.1%; in the test with SF-539 CNS, 39.8%. Moreover, the growth with UACC-257 melanoma is 25.5%; in the test on M14 melanoma, 16.9%.
With `Cc1cc(NCCCNc2ccnc3cc(Cl)ccc23)nc(Nc2ccc(C(=O)N3CCCCC3)cc2)n1`, the growth is 52.5% in the test on NCI-H23 lung; 108% in the test with NCI-H226 lung; 17.8% in the test on NCI-H322M lung; 73.8% with HOP-62 NSCLC; 9.68% (active) with NCI-H460 lung; 83.8% in the test on HOP-92 NSCLC. The growth in the test on NCI-H522 lung is -11.6% (active); with A549/ATCC NSCLC it was 20.5%; in the test on 786-0 renal it was -29.5% (active); in the test on COLO 205 colon it was -32.1% (active); with DU-145 prostate, 36.6%; in the test with K-562 leukemia, 0.0536% (active). Also, the growth with MALME-3M melanoma is -90.5% (active); with MDA-MB-231 breast, -38.7% (active); in the test with RXF 393 renal, -63.9% (active); with SF-268 CNS, 10.2%; in the test on SF-295 CNS, -34% (active); with SF-539 CNS, -75.1% (active). For the same compound, the growth with UACC-257 melanoma is -72.9% (active); with M14 melanoma it was -68.3% (active).
For the compound `COc1nc(/C=C\Nc2ccc3c(c2)OCCOCCOCCOCCO3)nc(OC)n1`, the growth in the test on NCI-H23 lung was 85.7%; in the test on NCI-H226 lung it was 103%; in the test on NCI-H322M lung, 90.5%; in the test with HOP-62 NSCLC, 109%; in the test on NCI-H460 lung, 97.3%; in the test on HOP-92 NSCLC, 95.7%. Further, the growth in the test on NCI-H522 lung is 109%; in the test with A549/ATCC NSCLC it was 99.2%; with 786-0 renal, 97.7%; in the test with COLO 205 colon, 109%; in the test on DU-145 prostate, 97.2%; in the test on K-562 leukemia it was 101%. Moreover, the growth in the test on MALME-3M melanoma was 85%; in the test on MDA-MB-231 breast, 91.2%; in the test on RXF 393 renal it was 100%; in the test with SF-268 CNS it was 92.8%; with SF-295 CNS it was 91.2%; with SF-539 CNS, 96.9%. Besides, the figures for the growth in the test on UACC-257 melanoma and in the test on M14 melanoma were 105% and 96.4%, respectively.
In the case of `FC(F)(F)c1[nH]ncc1-c1nc2ccc3[nH]ncc3c2c2c1CCCC2`, the growth in the test with NCI-H23 lung is 7.15% (active); in the test with NCI-H226 lung, 10.1%; in the test on NCI-H322M lung, 3.13% (active); with HOP-62 NSCLC, 1.07% (active); in the test on NCI-H460 lung, 5.86% (active); in the test with HOP-92 NSCLC, 31.2%. The growth in the test with NCI-H522 lung was -16.9% (active); in the test on A549/ATCC NSCLC, 0.818% (active); with 786-0 renal, -23.8% (active); in the test with COLO 205 colon, -8.58% (active); in the test on DU-145 prostate, 6.89% (active); with K-562 leukemia, 18.7%. Further, the growth in the test with MALME-3M melanoma was 8.51% (active); in the test on MDA-MB-231 breast it was 14.5%; in the test with RXF 393 renal, -62.9% (active); in the test with SF-268 CNS it was 8.87% (active); in the test on SF-295 CNS it was 24.3%; in the test with SF-539 CNS, -35.1% (active). Also, the growth was 17.6% in the test with UACC-257 melanoma and 12.5% in the test on M14 melanoma.
